BoNT A protease: BoNT/A light chain protease inhibitors, primary screen, biochemical, flow cytometry, MLPCN library | Botulinum neurotoxin type A light chain protease (Clostridium botulinum A str. ATCC 3502) | multiplex microsphere protease substrate cleavage | inhibition, % at 10 µM | hit rate 0.17% among 360,000 | AID 588499, 2011
Anthrax LF prot: Bacillus anthracis LF protease inhibitors, primary screen, biochemical, multiplex microsphere, MLPCN library. Lethal factor (Bacillus anthracis), P15917. multiplex microsphere protease cleavage assay. inhibition, % at 10 µM. hit rate 0.12% among 360,000. AID 588501, 2011
BoNT-F LC inh: BoNT/F light chain protease inhibitors, primary screen, biochemical, flow cytometry, MLPCN library | Multiplex microsphere protease cleavage assay | inhibition, % at 10 µM | Botulinum neurotoxin type F light chain protease (Clostridium botulinum) | AID 588497, 2011 | hit rate 0.22% among 360,000; in the data active = inhibition above about 35%, passing the limit was not always enough; inconclusive = no clear call, values can overlap the other calls
Bead autofluor: compound fluorescence in toxin protease inhibitor counterscreen. hit rate 3.1% among 360,000. fluorescence intensity (concentration not given with the values). compound autofluorescence counterscreen, microsphere flow cytometry; active compounds read high. AID 624483; in the data active = fluorescence intensity above about 16000; inconclusive = no clear call, values can overlap the other calls
MazF activator: activators of E. coli MazEF toxin-antitoxin RNase, primary screen, biochemical, fluorescence, uHTS; hit rate 0.32% among 350,000; FAM/BHQ RNA-DNA oligo cleavage fluorescence, 5 h; Endoribonuclease toxin MazF (Escherichia coli (strain K12)), P0AE70; activation, % at 20 µM; in the data active = activation above about 50%
A number is an active result; – = inactive; ? = inconclusive; · = not tested or not shown. Only some compounds are listed: those with a hit (about 3.7% of all), similar ones and a draw of the others. Cut-off read from the data, not from the text of the source, unless noted: active = inhibition above about 30%; inconclusive = no clear call, values can overlap the other calls; inactive = below that.

SMILES	BoNT A protease	Anthrax LF prot	BoNT-F LC inh	Bead autofluor	MazF activator
Cc1ccc(C)n1-c1ccc(-c2ccn[nH]2)cc1	–	–	–	–	91
CN(C)C(CNC(=O)C1CCN(S(=O)(=O)c2cccc(Cl)c2Cl)CC1)c1ccccc1 (stereo not given)	–	–	–	–	–
Cc1ccc(C)c(S(=O)(=O)N2CCN(C(=O)Cc3sc(C)nc3-c3ccc(F)cc3)CC2)c1	–	–	–	?	–
COC(=O)c1sc(N)c(C(=O)OC)c1COC(=O)c1c(C)noc1C	–	–	–	20148	–
Cn1c(=O)c(-c2ccccc2)nc2ccccc21	–	–	–	20471	–
O=C(CCl)Nc1ccccc1Sc1ccc(Cl)cc1	–	–	–	20704	–
CCCc1nc2sc3ccccc3c(=O)c2c(=O)n1Cc1ccc(OC)cc1	–	–	?	–	–
Cc1cccc(C(C)C)c1NC(=O)COC(=O)CN1C(=O)C2CC=CCC2C1=O (stereo not given)	–	–	–	?	–
O=C(Nc1ccc(S(=O)(=O)NCCc2ccccc2)cc1)c1ccco1	–	–	–	23096	–
O=C(NCCNC1CCCCC1)c1ccco1	–	–	–	–	–
Cc1ccc(S(=O)(=O)N2CCCN(S(=O)(=O)c3ccc4c(c3)OCCO4)CC2)cc1	–	–	–	26607	–
Cc1cc2nccnc2cc1C	–	–	–	–	–
O=[N+]([O-])c1ccc(Cl)c(CN2CCCCCC2)c1	–	–	–	–	–
CCNC(=O)NC(=O)CN(C)c1ccccc1	–	–	–	–	–
CCn1c(O)c(/C=N/N=C2CCCC2)c2ccc(C3=NNC(=O)CC3)cc21	–	–	–	23877	–
O=C1c2cccnc2C(O)N1C1CCCCC1 (stereo not given)	–	–	–	23226	–
Cc1onc(-c2ccccc2)c1C(=O)N1CCN(C/C=C/c2ccccc2)CC1	–	–	–	–	–
O=c1[nH]c(=O)n(Cc2ccccc2)c(O)c1C=NCCCn1ccnc1	–	–	–	–	–
O=C(O)c1cccc(CN2C(=O)c3ccccc3C2=O)c1	–	–	–	–	–
CC(C)(C)C(=O)Nc1nc(C2CCCN2S(=O)(=O)c2ccc(Cl)cc2)cs1 (stereo not given)	–	–	–	–	50.5
COc1ccc(NC(=O)COC(=O)c2cc(OC)c(OC)cc2NC(=O)c2ccco2)cc1OC	–	–	–	21054	–
Cn1cccc1C(=O)OCC(=O)c1cc2ccccc2o1	?	–	–	20874	–
c1ccc2c(c1)OCC(c1nn3c(Cn4nnc5ccccc54)nnc3s1)O2 (stereo not given)	?	–	–	16268	–
O=C(CCn1c(=O)oc2ccccc21)NCCN1CCc2ccccc2C1	–	–	–	20382	–
CC(C)C(NS(=O)(=O)c1ccc2c(c1)Cc1cc(S(=O)(=O)NC(C(=O)O)C(C)C)ccc1-2)C(=O)O (stereo not given)	–	–	–	–	–
SMILES	BoNT A protease	Anthrax LF prot	BoNT-F LC inh	Bead autofluor	MazF activator
O=C(O)c1cc2cc(Oc3ccccc3)ccc2[nH]1	·	·	·	·	–
O=C(CCNc1ccc(F)cc1)c1cccc([N+](=O)[O-])c1	?	–	–	20472	–
COc1ccc(C(=O)CSc2nnc(CN3CCCCC3)n2-c2ccc(F)cc2)cc1OC	–	–	–	–	–
O=C(COC(=O)c1ccco1)Nc1cccc(S(=O)(=O)N2CCOCC2)c1	–	–	–	–	–
CCCCCCCCCS(=O)(=O)N/N=C/c1cccc([N+](=O)[O-])c1	–	–	–	19668	–
CC(=O)c1c(C)[nH]c(C(=O)Nc2cccnc2)c1C	?	–	–	19908	–
Cc1nn(Cc2ccc(Cl)cc2)c(C)c1NC(=O)/C=C/c1cnn(C)c1	–	–	–	–	–
CCc1nc2c(OCCOc3ccccc3)cccn2c1N(C)C(=O)c1ccc(C)cc1	–	–	–	–	·
COc1ccc2[nH]c(=O)c(CN(c3ccc(C)c(C)c3)S(C)(=O)=O)cc2c1	–	–	–	–	–
O=C(CSc1nc2ccccc2[nH]1)N1CCCCC1	–	–	–	21788	–
O=C(OCC(=O)N1CCN(C(=O)c2ccco2)CC1)c1cc(-c2cccc(Br)c2)nc2ccccc12	–	–	–	24517	–
COc1ccccc1CNc1nc2nc(C)c(Cl)c(=O)n2[nH]1	?	–	–	21476	–
O=C(CN1CCN(c2ccc(O)cc2)CC1)Nc1cc([N+](=O)[O-])ccc1Cl	–	–	–	–	–
O=S(=O)(Cc1ccccc1)N1CCN(C/C=C/c2ccccc2)CC1	–	–	–	25473	–
COc1ccc(-c2cc(C(=O)NCCc3ccccc3)no2)cc1OC	–	–	–	20927	–
Cc1cccn2cc(COc3ccc(-c4ccccc4)cc3)nc12	–	–	–	–	–
OCCN1CCN(C(=S)c2ccc(Br)cc2)CC1	?	–	–	21663	–
Cc1ccc(S(=O)(=O)N(C)C[C@H]2Oc3cc(C#Cc4ccccc4)ccc3S(=O)(=O)N([C@H](C)CO)C[C@@H]2C)cc1	–	–	–	–	–
O=[N+]([O-])c1ccc(O)c(/C=N/n2c(-c3ccccc3)n[nH]c2=S)c1	–	–	–	–	–
CC(NC(=O)C1CCCC1)c1ccccc1 (stereo not given)	–	–	–	–	–
C=CCc1ccc(O)c(-c2ccc(O)c(CC=C)c2)c1	–	–	–	–	–
CCc1cc2cc3c(cc2nc1SCC(=O)Nc1nccs1)OCO3	–	–	–	–	56
CCOC(=O)N1CCN(C(=O)COc2ccc(S(=O)(=O)NCC(C)C)cc2C)CC1	–	–	–	21204	–
COc1cccc(C2C(C(C)=O)=C(C)Nc3ncnn32)c1 (stereo not given)	–	–	–	–	–
CCOC(=O)c1cnc(-n2nc(C)cc2C)nc1Nc1cccc(C(=O)O)c1	–	–	–	21795	–
SMILES	BoNT A protease	Anthrax LF prot	BoNT-F LC inh	Bead autofluor	MazF activator
O=C(OCC1OC(n2ccc(=O)[nH]c2=O)C2OC12)c1ccccc1 (stereo not given)	–	–	–	–	–
CC1CC(=O)N(Cc2ccccc2)c2ccccc2N1C=O (stereo not given)	–	–	–	20499	–
O=S1(=O)N[C@H](c2ccccc2)C[C@H](c2ccc(C(F)(F)F)cc2)O1	–	–	–	–	–
Cc1cc(C)n(-c2nc3ccccc3c(=O)n2OCC(N)=O)n1	–	–	–	21858	–
CCN1/C(=C/c2ccc3cc(C)cc(C)c3[n+]2CC)Sc2cc(C)ccc21	–	–	–	–	–
COC(=O)c1ccccc1NC(=O)Cn1cnc2c(cnn2-c2ccccc2)c1=O	–	–	–	–	63
Cc1ccc(S(=O)(=O)c2nc(Nc3ccccc3N3CCOCC3)sc2Cl)cc1	–	–	–	16143	–

High-throughput results: PubChem, several laboratories
